High-throughput results deposited in PubChem BioAssay by National Center for Advancing Translational Sciences (NCATS).
The list is not random: actives were taken first. Their share in the collection is about 21%.
DRD3 agonist = activates the human D3 dopamine receptor; D3R DiscoveRx beta-arrestin cells, luminescence, 90 min; max activation, %; actives 0.58% (n = 410,000); in the data active means max activation above about 30%; further: 0% is about no effect
Target sequence (P35462 whole entry, looked up): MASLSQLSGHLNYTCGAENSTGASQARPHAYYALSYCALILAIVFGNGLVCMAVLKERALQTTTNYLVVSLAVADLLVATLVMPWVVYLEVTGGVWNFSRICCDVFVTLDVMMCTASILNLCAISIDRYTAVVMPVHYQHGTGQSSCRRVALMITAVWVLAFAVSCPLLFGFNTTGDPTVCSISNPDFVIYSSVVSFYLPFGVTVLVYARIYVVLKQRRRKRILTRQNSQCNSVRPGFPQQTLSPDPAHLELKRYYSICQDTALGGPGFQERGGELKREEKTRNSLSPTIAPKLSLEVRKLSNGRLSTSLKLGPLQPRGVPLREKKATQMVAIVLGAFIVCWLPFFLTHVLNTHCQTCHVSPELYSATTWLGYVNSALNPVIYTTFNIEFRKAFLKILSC
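Cells at 1500/well, incubated overnight, then treated with pinned compounds (dopamine as control) for 90 min at 37 degrees C. DiscoveRx reagent added for 30 - 60 minutes at room temperature; luminescence read.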
TDP1 cell noCPT = qHTS for Inhibitors of human tyrosyl-DNA phosphodiesterase 1 (TDP1): qHTS in cells in absence of CPT; Potency, µM (doses to about 46.2 µM), without a hit: at the top dose activity change, negative = growth inhibition, most hits filed as inhibitors; actives 15% (n = 420,000); DT40 Tdp1-/- hTDP1 cells, no CPT, ATP luminescence, 48 h; further: potency means the concentration at half of the fitted maximal effect; on the % scale 0 is the no-effect control and ±100 the full control effect; nearly all actives have a fitted effect of over 55% in size
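DT40 Tdp1-/-;hTDP1 cells, no CPT (DMSO vehicle only), 400 cells/well; compounds pin-transferred; ≥48 hr, 37 °C; CellTiter-Glo 30 min RT dark, luminescence read.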
IL1B secr inh = inhibitors of inflammasome signaling (IL-1 beta secretion); actives 4.7% (n = 360,000); THP-1 LPS/ATP IL-1B secretion, AlphaLISA, 16 h; stronger effect = lower value; activity change, % at 57.5 µM; in the data active means activity change below about -50%; inconclusive means mostly about -30% to -49%; further: on the % scale 0 is the no-effect control and ±100 the full control effect
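Secreted IL-1B measured by AlphaLISA bead assay after 16 h compound exposure of THP-1 cells; compounds (final up to 57.5 uM) added 1 h before LPS (250 ng/mL) and ATP (1.25 mM) stimulation; lower signal means less secretion.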
D3 antag = antagonists of human D3 dopamine receptor | P35462 | D3R cells, DiscoveRx beta-arrestin luminescence, antagonist mode; stronger effect = lower value | max response, negative = inhibition, % | actives 2.5% (n = 360,000) | AID 652054; in the data active means max response below about -50%; inconclusive means no clear call, values can overlap the other calls; further: on the % scale 0 is the no-effect control and ±100 the full control effect
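Cells expressing the human receptor were seeded at 1500 cells/well, incubated overnight at 37 degrees C in 5% CO2, then exposed to library compounds with dopamine controls for 90 minutes at 37 degrees C before luminescent detection.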
DT40 TDP1 CPT = DT40-hTDP1 cell growth loss with CPT; chicken DT40 Tdp1-/-;hTDP1 cells + 20 nM CPT, ATP luminescence, 48 h; actives 12% (n = 420,000); Potency, µM (titrated, usually from 46.2 µM), for inactives: at the highest dose activity change, negative = growth inhibition, actives largely listed as inhibitors; AID 686979; further: potency means the concentration at half of the fitted maximal effect; on the % scale 0 is the no-effect control and ±100 the full control effect; nearly all actives have a fitted effect of over 55% in size
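Cell growth measured by CellTiter-Glo luminescence after a minimum 48 h, 37 C compound exposure with 20 nM CPT in Tdp1-knockout DT40 cells stably expressing hTDP1, seeded 400/well; qHTS titration format.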
ClpP mod = qHTS Assay for Activators of ClpP; ATP-dependent Clp protease proteolytic subunit (Bacillus subtilis (strain 168)), P80244; purified B. subtilis ClpP, FRET peptide cleavage, 20 min; Potency, µM (series often up to 57.5 µM), inactives show at the top dose activity change, negative = active; actives 1.9% (n = 340,000); AID 651965, 2013; active means well fitted falling curve with a large enough effect; inconclusive means small, poorly fitted or top-dose-only effect; inactive means no such curve, though single readings can be large or run the other way; further: potency means the concentration at half of the fitted maximal effect; the source files actives as falling curves though it sought activators and does not explain the sign; nearly all actives have a fitted effect of over 65% in size
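Purified B. subtilis ClpP, 10 microg/mL final in Tris/HCl pH8 with KCl, BSA, glycerol and Tween-20, cleaved an Abz/nitrotyrosine-quenched decapeptide. Fluorescence (ex 320, em 430) was read at 0 and 20 min at room temperature. Delta was normalized to 5.8 microM ADEP and DMSO/no-enzyme controls.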
Numbers without * were called inactive; u = inconclusive; x = not tested or not shown. Unless noted, the call rests on the fitted dose curve; in most records, active means well fitted inhibition curve with a large enough effect; inconclusive means small, poorly fitted or top-dose-only effect; inactive means flat fitted curve, though single readings scatter.

SMILES	DRD3 agonist	TDP1 cell noCPT	IL1B secr inh	D3 antag	DT40 TDP1 CPT	ClpP mod
C=C1C=C(C(F)F)n2ncc(C(=O)Nc3ccc(N(CC)CC)cc3)c2N1	x	-25%	x	x	10%	-1%
CCCCNC(=O)C1C(c2ccc(C(F)(F)F)cc2)=Nc2ccccc2N1C(=O)c1ccc2nc(C)[nH]c2c1 (configuration not stated)	-10	u	-27	u	u	46%
O=C1N(Cc2ccccc2)c2ccccc2C1(O)c1c[nH]c2ccccc12 (configuration not stated)	4	-30%	x	x	-17%	0%
CCOC(=O)c1ccc(N2C(=O)CC(SCC(=O)Nc3ccc(S(N)(=O)=O)cc3)C2=O)cc1 (configuration not stated)	9	u	2	-12	23µM*	1%
COc1cc(CC(=O)OCC(=O)c2c[nH]c3ccccc23)cc(OC)c1OC	0	u	56	-6	u	-1%
CC(=O)C1=C(O)C(=O)N(CCc2c[nH]c3ccccc23)C1c1cccc(O)c1 (configuration not stated)	4	6%	24	u	-14%	-2%
CC(=O)N1CCN(c2csc3ccc(Br)cc3c2=O)CC1	1	u	x	x	-19%	u
COc1cc2c(cc1OC)C1C(=O)c3c(O)cc4c(c3OC1CO2)C=CC(C)(C)O4 (configuration not stated)	x	0.41µM*	x	x	0.65µM*	x
CC1CCCN(C(=O)CN(C)S(=O)(=O)c2cccc3nsnc23)C1 (configuration not stated)	-3	14%	-17	1	-5%	1%
CCCCOc1ccc(C(=O)Nc2ccc3c(c2)CCCN3C(=O)c2cccs2)cc1	7	5.2µM*	x	x	5.8µM*	-3%
CSc1ccc(NC(=O)N2CCC(C(=O)c3ccc(F)cc3)CC2)cc1	-13	u	-69*	-7	u	x
CCCCC(=O)NNC(=S)NC(=O)c1cccc([N+](=O)[O-])c1	1	u	50	36	23µM*	-1%
O=C(CCc1ccccc1Cl)Nc1cccc(S(=O)(=O)N2CCCC2)c1	19	u	-3	10	-21%	0%
CCN1CCN(C(=O)Nc2cccc3ccccc23)CC1	1	-3%	5	-12	15%	11µM*
CCN(C(=O)Cn1c(Cl)nc2c1c(=O)n(C)c(=O)n2C)C1CCCCC1	1	21µM*	11	-10	21µM*	1%
O=C(Nc1cccc(C(F)(F)F)c1)c1ccc(Cn2cc(Br)cn2)o1	4	u	16	7	u	0%
COc1ccc(N(C)C(=O)c2cc3c(s2)-c2ccccc2OC3)c(OC)c1	3	9.2µM*	-73*	3	15µM*	-9%
Cc1ccc(OCC(=O)Nc2nonc2-c2ccc(Br)cc2)cc1C	-10	u	x	x	u	-1%
CCOC(=O)c1sc(C)c2c1NC1(CCCCC1)NC2=O	47*	u	24	4	u	32µM*
O=C(CNC(=S)N(CCCN1CCOCC1)Cc1cccs1)NC1CCCCCCC1	-5	16µM*	-54*	0	u	-2%
C[C@H]1CCC(=O)N([C@H](COc2ccccc2)Cc2ccccc2)CC1	15	16µM*	-4	-7	18µM*	-3%
COc1ccccc1CCn1c(=O)c(CCc2ccccc2)nc2cncnc21	x	2%	x	x	2%	x
CC(=O)C1=C(C)OC2(O)c3ccccc3C(=O)C12O (configuration not stated)	-15	18µM*	12	-28	u	0%
